Measurements from PubChem BioAssay AID720631 (The Scripps Research Institute Molecular Screening Center, 2013).
This is one part of the list. Values without a mark were called inactive.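 The calls were made as follows: active = inhibition above the mean of compounds lying within the control limits plus 3 SD (cut at about 16% in these data); inactive = the rest.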

Molecular target: Fibrinogen beta chain (Homo sapiens) (UniProt P02675)
Assay: Tn6 displacement from DD(E) complex – biochemical, fluorescence polarization, human fibrin, Tn6 probe, confirmation (AID 720631);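 also: 0% = plate median of compound wells and 100% = inhibitor peptide control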
Settings: FP displacement of TRITC-Tn6 peptide from DD(E); at 8.3 µM; hits give high values

Chain of Fibrinogen beta chain (Homo sapiens) (P02675 whole entry, looked up): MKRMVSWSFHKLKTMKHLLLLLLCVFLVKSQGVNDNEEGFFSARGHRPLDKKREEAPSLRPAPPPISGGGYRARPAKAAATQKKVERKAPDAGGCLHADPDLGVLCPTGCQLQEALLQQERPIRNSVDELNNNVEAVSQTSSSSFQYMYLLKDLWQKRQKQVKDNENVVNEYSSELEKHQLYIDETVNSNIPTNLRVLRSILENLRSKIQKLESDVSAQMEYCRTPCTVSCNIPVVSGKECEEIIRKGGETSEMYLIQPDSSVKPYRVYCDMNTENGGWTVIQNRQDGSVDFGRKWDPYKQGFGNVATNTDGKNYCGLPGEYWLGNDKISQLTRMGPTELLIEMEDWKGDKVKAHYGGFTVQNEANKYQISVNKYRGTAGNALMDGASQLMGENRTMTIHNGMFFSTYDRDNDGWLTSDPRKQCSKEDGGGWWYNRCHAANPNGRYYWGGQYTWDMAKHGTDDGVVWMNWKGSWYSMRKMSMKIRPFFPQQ

| SMILES | inhibition [%] |
| --- | --- |
| Cc1cc(N2CCNC[C@@H]2C)ccc1N1CC[C@H](O)C1 | 2.65 |
| COc1ccc2c(c1O)-c1cccc3c1[C@@H](C2)N(C)CC3 | -8.1 |
